We go through 38 compounds from PubChem BioAssay (NCI).

Compounds without any hit were thinned out: in the full panel of roughly 83,000, 20% have a hit.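 Cell lines were cultured in 96-well plates, exposed to a single compound concentration, and assessed for percent growth 48 hours later.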 Unmarked numbers belong to inactive results. Active and inactive are the calls of the source. Rule for the calls: active = growth percent below 10; inactive = the rest.

One assay concerns SNB-75 CNS. Briefly: NCI-60 one-dose screen, 48 h (100 = growth as untreated, 0 = no growth, -100 = all killed). As to conditions: 10 µM.
Take `CCOC(=O)[C@@H]1[C@H](c2ccccc2)[C@H]([N+](=O)[O-])[C@H](c2cn(-c3ccccc3)nc2C)N1Cc1ccccc1`: the growth was 81.5%.
As to `O=S(=O)(NC1c2ccccc2Oc2ccccc21)c1cc(Cl)ccc1Cl`, the growth was 90.2%.
On to `O=C(O)CCCCSCCCCC(=O)O`, for which the growth is 95.7%.
The same measure, in the same setting: next, `COc1ccc(OC)c([N+](=O)[O-])c1C=O`: 85.8%; `c1ccc(CC(NCCNC(Cc2ccccc2)c2ccccc2)c2ccccc2)cc1` (stereo unspecified): 63.3%.
In the case of `COc1ccc(-c2nsc3c2NC(=O)CC3c2cccc(Cl)c2)cc1` (stereo unspecified), the growth is -0.284% (active).
Consider `Oc1ccc(/C=N\Nc2ccccn2)c(O)c1`, for which the growth is 9.86% (active).
The same measure, in the same setting: next, `O=c1ccc2nc(-c3ccccc3)nn(-c3ccccc3)c-2c1`: 93.3%; `COc1ccc2nc(C)cc(Nc3ccc(Cl)cc3)c2c1`: 102%; `COc1c(-c2c3sc(=O)[nH]c3nc3c2c(=O)[nH]n3C(C)C)cc2c(c1OC)OCO2`: 92.7%.
On to `Fc1cc(-c2ncc(-c3cc(F)c(F)c(F)c3)c(NC3CCCCCC3)n2)cc(F)c1F`, for which the growth was 85.7%.
On the same count and under the same terms, next, `COc1ccc(NC(=O)CCn2cnc3c(cc(-c4ccccc4)n3-c3ccccc3)c2=O)cc1`: -10.5% (active); `N#CCC1CCCC1`: 78.7%; `COc1ccc(-c2nnc(COc3ccc(NC(=O)Nc4cccc(C(F)(F)F)c4)cc3F)o2)cc1`: 79.6%.
Turning to `COc1ccc(/C=C2\SC(=S)N(CCCN3CCOCC3)C2=O)c(OC)c1`, the growth is 99.4%.
On to `COc1cc2nc(Sc3sc(N)nc3C)n(-c3ccc(Oc4ccccc4)cc3)c(=O)c2cc1OC`, for which the growth was 86.7%.
Consider `Cc1ccc2oc(=O)cc(/C(=C3/C=CC=N3)c3ccc[nH]3)c2c1`, for which the growth is 8.89% (active).
For `Nc1ccccc1NC(=O)CCCCCCC(=O)Nc1ccc2c(c1)/C(=C/c1ccc[nH]1)C(=O)N2`, the growth was -2.9% (active).
As for `COc1ccccc1Cn1cc2c(c1-c1ccccc1)CCc1cnoc1-2`, the growth is 15.6%.
In the case of `COc1cc(-c2nc3ccc(C)cc3[nH]2)ccc1OCc1nnc(-c2ccc(CC(C)C)cc2)o1`, the growth is 83.9%.
Same read-out and setting: next, `C[n+]1c(/C=C/c2c[nH]c3ccccc23)ccc2ccccc21`: 90.9%.
Consider `COc1cc(Cl)cc(-c2nn(-c3cccc(NC(=O)Nc4cccc(C(F)(F)F)c4)c3)cc2-c2ccncc2)c1`, for which the growth is 12.5%.
Regarding `COc1cc(/C=C/C(=O)c2cc(-c3ccc(F)cc3)ccc2O)cc(OC)c1OC`, the growth was 91.9%.
Turning to `Cc1ccc2c(c1)-c1cc(C)nn1-c1ccc(C#N)cc1O2`, the growth is 48.8%.
Turning to `C=CCNC(=S)NN`, the growth is 95.3%.
Same read-out and setting: next, `N/C(=N\O)c1cn(C2OC(CO)C(O)C2O)c2ncnc(N)c12` (stereo unspecified): -7.06% (active); `CC(=O)c1c(O)cc2c3c1OC(C)(C)C1CCC(C)(CC31)O2` (stereo unspecified): 96%; `CC(=O)Nc1ccc(Sc2ccc(NC(C)=O)cc2)cc1`: 84.1%.
Turning to `CC(=O)N(O)c1ccc(/C=C/c2ccccc2)cc1`, the growth was 16%.
On to `CCOc1nc(-c2ccccc2)cc2c(O)c(C(=O)N/N=C/c3ccc(OC)cc3)[nH]c(=O)c12`, for which the growth was 91.7%.
In the case of `CNC(=S)Sc1ccc([N+](=O)[O-])cc1[N+](=O)[O-]`, the growth is 88.1%.
Take `O=C(COc1ccc(Cl)cc1Cl)Oc1coc(CSc2nc3ccccc3s2)cc1=O`: the growth was 112%.
With `COc1ccc(Cn2cc3c(c2-c2ccccc2)CC(C)(C)c2cnoc2-3)cc1`, the growth is 13.1%.
Turning to `Cc1nnc2c3nnc(-c4ccc(Cl)cc4)n3c3ccccc3n12`, the growth is 89.1%.
As to `Nc1ccc(Sc2ccc3c4c2cccc4c(=O)n2c4ccccc4nc32)cc1`, the growth is 43.7%.
Consider `COc1cccc(C(=O)NNc2nc(N3CCN(C4CCCCC4)CC3)nc(N3CCN(C(c4ccccc4)c4ccccc4)CC3)n2)c1`, for which the growth was 63.6%.
Consider `Cc1ncc([N+](=O)[O-])n1CCOc1ccc(C(=O)/C=C/c2ccc(C(F)(F)F)cc2)cc1`, for which the growth is 60.1%.
Consider `O=C(CCc1ccccc1)N1CCN(C(=O)CCc2ccccc2)CC1`, for which the growth is 93.9%.

The subject of another assay is SNB-19 CNS. The description is as above. As to conditions: 10 µM.
As to `CCOC(=O)[C@@H]1[C@H](c2ccccc2)[C@H]([N+](=O)[O-])[C@H](c2cn(-c3ccccc3)nc2C)N1Cc1ccccc1`, the growth was 77.7%.
Regarding `O=S(=O)(NC1c2ccccc2Oc2ccccc21)c1cc(Cl)ccc1Cl`, the growth is 97.2%.
With `O=C(O)CCCCSCCCCC(=O)O`, the growth is 108%.
Still for that read-out and setting: next, `COc1ccc(OC)c([N+](=O)[O-])c1C=O`: 101%.
Turning to `c1ccc(CC(NCCNC(Cc2ccccc2)c2ccccc2)c2ccccc2)cc1` (stereo unspecified), the growth is 44.4%.
For `COc1ccc(-c2nsc3c2NC(=O)CC3c2cccc(Cl)c2)cc1` (stereo unspecified), the growth was 54.3%.
As to `Oc1ccc(/C=N\Nc2ccccn2)c(O)c1`, the growth was 29.4%.
As for `O=c1ccc2nc(-c3ccccc3)nn(-c3ccccc3)c-2c1`, the growth is 78%.
Same read-out and setting: next, `COc1ccc2nc(C)cc(Nc3ccc(Cl)cc3)c2c1`: 104%; `COc1c(-c2c3sc(=O)[nH]c3nc3c2c(=O)[nH]n3C(C)C)cc2c(c1OC)OCO2`: 98.7%; `Fc1cc(-c2ncc(-c3cc(F)c(F)c(F)c3)c(NC3CCCCCC3)n2)cc(F)c1F`: 99.7%.
Turning to `COc1ccc(NC(=O)CCn2cnc3c(cc(-c4ccccc4)n3-c3ccccc3)c2=O)cc1`, the growth is 57.2%.
`N#CCC1CCCC1`: the growth is 98.8%.
Turning to `COc1ccc(-c2nnc(COc3ccc(NC(=O)Nc4cccc(C(F)(F)F)c4)cc3F)o2)cc1`, the growth was 47.7%.
As for `COc1ccc(/C=C2\SC(=S)N(CCCN3CCOCC3)C2=O)c(OC)c1`, the growth is 99.8%.
On to `COc1cc2nc(Sc3sc(N)nc3C)n(-c3ccc(Oc4ccccc4)cc3)c(=O)c2cc1OC`, for which the growth is 105%.
As for `Cc1ccc2oc(=O)cc(/C(=C3/C=CC=N3)c3ccc[nH]3)c2c1`, the growth is 16.2%.
For `Nc1ccccc1NC(=O)CCCCCCC(=O)Nc1ccc2c(c1)/C(=C/c1ccc[nH]1)C(=O)N2`, the growth was 49.8%.
Same read-out and setting: next, `COc1ccccc1Cn1cc2c(c1-c1ccccc1)CCc1cnoc1-2`: 53.5%.
The same measure, in the same setting: next, `COc1cc(-c2nc3ccc(C)cc3[nH]2)ccc1OCc1nnc(-c2ccc(CC(C)C)cc2)o1`: 94.6%; `C[n+]1c(/C=C/c2c[nH]c3ccccc23)ccc2ccccc21`: 68.4%; `COc1cc(Cl)cc(-c2nn(-c3cccc(NC(=O)Nc4cccc(C(F)(F)F)c4)c3)cc2-c2ccncc2)c1`: 16.1%.
As for `COc1cc(/C=C/C(=O)c2cc(-c3ccc(F)cc3)ccc2O)cc(OC)c1OC`, the growth is 86.8%.
Regarding `Cc1ccc2c(c1)-c1cc(C)nn1-c1ccc(C#N)cc1O2`, the growth is 68.6%.
For `C=CCNC(=S)NN`, the growth is 94.4%.
Turning to `N/C(=N\O)c1cn(C2OC(CO)C(O)C2O)c2ncnc(N)c12` (stereo unspecified), the growth is 16.5%.
Take `CC(=O)c1c(O)cc2c3c1OC(C)(C)C1CCC(C)(CC31)O2` (stereo unspecified): the growth is 98.7%.
For `CC(=O)Nc1ccc(Sc2ccc(NC(C)=O)cc2)cc1`, the growth was 106%.
As for `CC(=O)N(O)c1ccc(/C=C/c2ccccc2)cc1`, the growth is 32.3%.
Still for that read-out and setting: next, `CCOc1nc(-c2ccccc2)cc2c(O)c(C(=O)N/N=C/c3ccc(OC)cc3)[nH]c(=O)c12`: 96.9%.
Turning to `CNC(=S)Sc1ccc([N+](=O)[O-])cc1[N+](=O)[O-]`, the growth was 94.3%.
Consider `O=C(COc1ccc(Cl)cc1Cl)Oc1coc(CSc2nc3ccccc3s2)cc1=O`, for which the growth is 103%.
The same measure, in the same setting: next, `COc1ccc(Cn2cc3c(c2-c2ccccc2)CC(C)(C)c2cnoc2-3)cc1`: 55.2%; `Cc1nnc2c3nnc(-c4ccc(Cl)cc4)n3c3ccccc3n12`: 106%.
Regarding `Nc1ccc(Sc2ccc3c4c2cccc4c(=O)n2c4ccccc4nc32)cc1`, the growth was 46.3%.
With `COc1cccc(C(=O)NNc2nc(N3CCN(C4CCCCC4)CC3)nc(N3CCN(C(c4ccccc4)c4ccccc4)CC3)n2)c1`, the growth is 47.7%.
On to `Cc1ncc([N+](=O)[O-])n1CCOc1ccc(C(=O)/C=C/c2ccc(C(F)(F)F)cc2)cc1`, for which the growth was 69.7%.
Take `O=C(CCc1ccccc1)N1CCN(C(=O)CCc2ccccc2)CC1`: the growth was 99.6%.
